{
  "source": "PubChem BioAssay (NCATS)",
  "key": {"[1]": {"test": "Immunotoxin (HA22) sensitization/mitigation study. Vehicle arm (PBS) (AID 1159510)"}, "[2]": {"test": "Immunotoxin (SS1P) sensitization/mitigation study. Vehicle arm (DMEM) (AID 1159513)"}},
  "note": "“And” between values parts separate entries of the source, which are not always exact repeats. Equal values may be shown once. The source made the active and inactive calls. How the calls were made is not given here. Potency means the concentration at half of the fitted maximal effect.",
  "data": [
    {"molecule": "CC1(C)Cc2c(-c3ccccc3)c(-c3ccc(Cl)cc3)c(CC(=O)O)n2C1", "values": [
      {"measurement": "Potency", "setting": "[1]", "value": "18.7 µM (active)"},
      {"measurement": "Potency", "setting": "[2]", "value": "16.6 µM (active)"}
    ]},
    {"molecule": "CC(C)CC(=O)Nc1n[nH]c2c1CN(C(=O)C1CCN(C)CC1)C2(C)C", "values": [
      {"measurement": "Potency", "setting": "[1]", "value": "0.0526 µM (active)"},
      {"measurement": "Potency", "setting": "[2]", "value": "0.264 µM (active)"}
    ]},
    {"molecule": "COC(=O)Nc1ccc(-c2nc(N3CCOCC3)c3cnn(C4CCN(C(=O)OC)CC4)c3n2)cc1", "values": [
      {"measurement": "Potency", "setting": "[1]", "value": "16.6 µM (active)"},
      {"measurement": "Potency", "setting": "[2]", "value": "0.187 µM (active)"}
    ]},
    {"molecule": "COc1cc2ncnc(-n3nc(-c4ccccn4)nc3N)c2cc1OC", "values": [
      {"measurement": "Potency", "setting": "[1]", "value": "3.72 µM (active)"},
      {"measurement": "Potency", "setting": "[2]", "value": "4.18 µM (active)"}
    ]},
    {"molecule": "O=C(NC1CCNCC1)c1[nH]ncc1NC(=O)c1c(Cl)cccc1Cl", "values": [
      {"measurement": "Potency", "setting": "[1]", "value": "37.2 nM (active) and 105 nM (active)"},
      {"measurement": "Potency", "setting": "[2]", "value": "29.6 nM (active) and 83.3 nM (active)"}
    ]},
    {"molecule": "CC(C)(N)C(=O)N[C@H](COCc1ccccc1)C(=O)N1CCC2(CC1)CN(S(C)(=O)=O)c1ccccc12", "values": [
      {"measurement": "Potency", "setting": "[1]", "value": "18.7 µM (active)"},
      {"measurement": "Potency", "setting": "[2]", "value": "8.33 µM (active)"}
    ]},
    {"molecule": "O=C(O)CCC1CCC(c2cc(F)ccc2F)(S(=O)(=O)c2ccc(Cl)cc2)CC1", "note": "(configuration not stated)", "values": [
      {"measurement": "Potency", "setting": "[1]", "value": "inactive"},
      {"measurement": "Potency", "setting": "[2]", "value": "inactive"}
    ]},
    {"molecule": "CC(NCc1ccc2c(c1)nc(NC(=O)c1ccc(-c3cn[nH]c3)s1)n2CC(C)(C)O)C(C)(C)C", "note": "(configuration not stated)", "values": [
      {"measurement": "Potency", "setting": "[1]", "value": "0.0469 µM (active)"},
      {"measurement": "Potency", "setting": "[2]", "value": "0.0418 µM (active)"}
    ]},
    {"molecule": "CCC=CC[C@H]1C(=O)CC[C@@H]1CC(=O)OC", "values": [
      {"measurement": "Potency", "setting": "[1]", "value": "inactive"},
      {"measurement": "Potency", "setting": "[2]", "value": "inactive"}
    ]},
    {"molecule": "COc1cc2c(cc1OC)CC(=O)N(CCCN(C)C[C@H]1Cc3cc(OC)c(OC)cc31)CC2", "values": [
      {"measurement": "Potency", "setting": "[1]", "value": "inactive"},
      {"measurement": "Potency", "setting": "[2]", "value": "inactive"}
    ]},
    {"molecule": "Nc1ccccc1NC(=O)c1ccc(CNc2nccc(-c3cccnc3)n2)cc1", "values": [
      {"measurement": "Potency", "setting": "[1]", "value": "0.132 µM (active)"},
      {"measurement": "Potency", "setting": "[2]", "value": "0.187 µM (active)"}
    ]},
    {"molecule": "COc1cc2nc(-c3ccc(N4CCN(C)CC4)cc3)nc(NCCN3CCOCC3)c2cc1OC", "values": [
      {"measurement": "Potency", "setting": "[1]", "value": "2.35 µM (active)"},
      {"measurement": "Potency", "setting": "[2]", "value": "18.7 µM (active)"}
    ]},
    {"molecule": "COc1cc(Oc2ccnc3cc(OC)c(OC)cc23)ccc1NC(=O)NC(C)c1nccs1", "note": "(configuration not stated)", "values": [
      {"measurement": "Potency", "setting": "[1]", "value": "16.6 µM (active)"},
      {"measurement": "Potency", "setting": "[2]", "value": "20.9 µM (active)"}
    ]},
    {"molecule": "COc1nc(C)cnc1NS(=O)(=O)c1cccnc1-c1ccc(-c2nnco2)cc1", "values": [
      {"measurement": "Potency", "setting": "[1]", "value": "inactive"},
      {"measurement": "Potency", "setting": "[2]", "value": "inactive"}
    ]},
    {"molecule": "O=C(C=Cc1ccc(/C=C/C(=O)Nc2ccc(C3=NCCN3)cc2)cc1)Nc1ccc(C2=NCCN2)cc1", "values": [
      {"measurement": "Potency", "setting": "[1]", "value": "inactive"},
      {"measurement": "Potency", "setting": "[2]", "value": "inactive"}
    ]},
    {"molecule": "O=C(O)c1ccc(-c2cc3cccnc3c(-c3ccc4nonc4c3)n2)cc1", "values": [
      {"measurement": "Potency", "setting": "[1]", "value": "inactive"},
      {"measurement": "Potency", "setting": "[2]", "value": "inactive"}
    ]},
    {"molecule": "Cn1c(Nc2ccc(C(F)(F)F)cc2)nc2cc(Oc3ccnc(-c4ncc(C(F)(F)F)[nH]4)c3)ccc21", "values": [
      {"measurement": "Potency", "setting": "[1]", "value": "11.8 µM (active)"},
      {"measurement": "Potency", "setting": "[2]", "value": "23.5 µM (active)"}
    ]},
    {"molecule": "Cc1cc(Nc2cc(N3CCN(C)CC3)nc(C=Cc3ccccc3)n2)n[nH]1", "values": [
      {"measurement": "Potency", "setting": "[1]", "value": "1.32 µM (active)"},
      {"measurement": "Potency", "setting": "[2]", "value": "0.833 µM (active)"}
    ]},
    {"molecule": "CCOc1ccc(Nc2nc(-c3c(C)nc4ccccn34)cs2)cc1", "values": [
      {"measurement": "Potency", "setting": "[1]", "value": "0.0105 µM (active)"},
      {"measurement": "Potency", "setting": "[2]", "value": "0.0059 µM (active)"}
    ]},
    {"molecule": "O=c1cc(CN2CCOCC2)occ1OCCCCCSc1ccnc2cc(C(F)(F)F)ccc12", "values": [
      {"measurement": "Potency", "setting": "[1]", "value": "20.9 µM (active)"},
      {"measurement": "Potency", "setting": "[2]", "value": "5.9 µM (active)"}
    ]},
    {"molecule": "Nc1cc(C(F)(F)F)c(-c2cc(N3CCOCC3)nc(N3CCOCC3)n2)cn1", "values": [
      {"measurement": "Potency", "setting": "[1]", "value": "1.05 µM (active)"},
      {"measurement": "Potency", "setting": "[2]", "value": "0.935 µM (active)"}
    ]},
    {"molecule": "O=C(C1CC1)N1CC[C@@H](Cn2c(-c3ccc(-c4ccc5occc5c4)cc3)nc3cnccc32)C1", "values": [
      {"measurement": "Potency", "setting": "[1]", "value": "20.9 µM (active)"},
      {"measurement": "Potency", "setting": "[2]", "value": "16.6 µM (active)"}
    ]},
    {"molecule": "COc1cc(OC2CCN(C)CC2)ccc1Nc1ncc2c(n1)n(C1CCCC1)c(=O)n2C", "values": [
      {"measurement": "Potency", "setting": "[1]", "value": "10.5 µM (active)"},
      {"measurement": "Potency", "setting": "[2]", "value": "16.6 µM (active)"}
    ]},
    {"molecule": "C[C@@H](Oc1cc(-n2cnc3ccc(CN4CCN(C)CC4)cc32)sc1C(N)=O)c1ccccc1C(F)(F)F", "values": [
      {"measurement": "Potency", "setting": "[1]", "value": "0.0132 µM (active)"},
      {"measurement": "Potency", "setting": "[2]", "value": "0.0019 µM (active)"}
    ]},
    {"molecule": "O=C(NOC[C@H](O)CO)c1ccc(F)c(F)c1Nc1ccc(I)cc1F", "values": [
      {"measurement": "Potency", "setting": "[1]", "value": "inactive"},
      {"measurement": "Potency", "setting": "[2]", "value": "inactive"}
    ]},
    {"molecule": "C1Cc2[nH]nc(-c3nn[nH]n3)c2C1", "values": [
      {"measurement": "Potency", "setting": "[1]", "value": "inactive"},
      {"measurement": "Potency", "setting": "[2]", "value": "inactive"}
    ]},
    {"molecule": "COc1ccc(-c2ccc3c(N4CCOCC4)nc(N4C[C@@H](C)O[C@@H](C)C4)nc3n2)cc1CO", "values": [
      {"measurement": "Potency", "setting": "[1]", "value": "1.48 µM (active)"},
      {"measurement": "Potency", "setting": "[2]", "value": "0.105 µM (active)"}
    ]},
    {"molecule": "OC[C@H](Cc1ccccc1)Nc1nc(Oc2ccc3c(c2)CCC3)nc2c1ncn2Cc1ccc(-c2ccccc2)cc1", "values": [
      {"measurement": "Potency", "setting": "[1]", "value": "10.5 µM (active)"},
      {"measurement": "Potency", "setting": "[2]", "value": "13.2 µM (active)"}
    ]},
    {"molecule": "CC1(C)SCCN(S(=O)(=O)c2ccc(OCC#CCO)cc2)[C@@H]1C(=O)NO", "values": [
      {"measurement": "Potency", "setting": "[1]", "value": "inactive"},
      {"measurement": "Potency", "setting": "[2]", "value": "inactive"}
    ]},
    {"molecule": "O=C(O)CC/C=C\\CC[C@H]1[C@@H](N2CCCCC2)[C@@H](O)C[C@@H]1OCc1ccc(-c2ccccc2)cc1", "values": [
      {"measurement": "Potency", "setting": "[1]", "value": "inactive"},
      {"measurement": "Potency", "setting": "[2]", "value": "inactive"}
    ]},
    {"molecule": "Cc1cnc(Nc2ccc(F)cc2Cl)nc1-c1c[nH]c(C(=O)N[C@H](CO)c2cccc(Cl)c2)c1", "values": [
      {"measurement": "Potency", "setting": "[1]", "value": "23.5 µM (active)"},
      {"measurement": "Potency", "setting": "[2]", "value": "20.9 µM (active)"}
    ]}
  ]
}
